# According to PubChem BioAssay (EPA / NIEHS):
# Inconclusive results are not listed. Activity calls are given as the source filed them. How the source made its calls: active means hit-call score of the fitted dose curve at least 0.9, where 1 is the maximum; inconclusive means response in the unintended direction; inactive means score below 0.9.
# Biological target: human Caspase 2 (CASP2), CASP2 (gene 835) (UniProt P42575)
# Experiment: NVS_ENZ_hCASP2: NovaScreen (NVS) Enzymatic Assay for human Caspase 2 (CASP2) (AID 2283135)
# Method: NVS_ENZ_hCASP2 is a biochemical, single-readout assay that uses extracted gene-proteins from E. coli in a cell-free assay. Measurements were taken 1 hour after chemical dosing in a 96-well plate.NVS_ENZ_hCASP2 is one of one assay component(s) measured or calculated from the NVS_ENZ_hCASP2 assay. It is designed to make measurements of enzyme activity, a form of enzyme reporter, as detected with fluorescence intensity signals by Fluorescence technology.Data from the assay component NVS_ENZ_hCASP2 was analyzed into 1 assay endpoint. This assay endpoint, NVS_ENZ_hCASP2, was analyzed in the positive analysis fitting direction relative to DMSO as the negative control and baseline of activity. Using a type of enzyme reporter, loss-of-signal activity can be used to understand changes in the enzymatic activity as they relate to the gene CASP2. Furthermore, this assay endpoint can be referred to as a primary readout, because this assay has produced multiple assay endpoints where this one serves a enzymatic activity function. To generalize the intended target to other relatable targets, this assay endpoint is annotated to the protease intended target family, where the subfamily is cysteine protease.
# Binding assays used specific radioligands (tritiated, iodinated) with non-radioactive competitive displacement ligands in agonist or antagonist protocols (as indicated) and various reference compounds and inhibitors to titrate specific binding to receptors and transporters. Most enzyme assays (CYPs, kinases, phosphatases, proteases, HDACs) used recombinant protein and specific substrates (fluorescence mostly, some colorimetric and radioactive) and inhibitors, followed by a biochemical separation of substrate and product. All assays for the biochemical HTS were initially run in duplicate at a single concentration (10 uM for CYP450 assays and 25 uM for all others). […]
# human Caspase 2 (CASP2), CASP2 (gene 835), sequence (P42575 whole entry, looked up): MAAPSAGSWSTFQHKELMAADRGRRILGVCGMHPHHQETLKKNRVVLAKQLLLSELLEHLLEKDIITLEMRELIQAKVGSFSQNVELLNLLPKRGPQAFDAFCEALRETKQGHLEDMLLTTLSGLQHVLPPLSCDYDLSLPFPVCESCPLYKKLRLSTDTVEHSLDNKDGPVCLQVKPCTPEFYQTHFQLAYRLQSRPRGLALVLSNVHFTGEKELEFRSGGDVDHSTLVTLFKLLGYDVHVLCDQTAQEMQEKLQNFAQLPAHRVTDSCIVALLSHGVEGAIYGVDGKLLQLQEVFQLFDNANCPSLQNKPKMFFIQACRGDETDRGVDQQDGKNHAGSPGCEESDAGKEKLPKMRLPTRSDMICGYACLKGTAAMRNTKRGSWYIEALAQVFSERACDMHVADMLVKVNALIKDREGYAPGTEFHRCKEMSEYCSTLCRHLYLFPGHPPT
SMILES,AC50,outcome
CC(C)O.CC(C)O.OCCN(CCO)CCO.OCCN(CCO)CCO.[Ti],3.12 µM (active),–
Clc1cccc(Cl)c1Cl,–,inactive
O=C(N[C@H]1CN2CCC1CC2)c1ccc2c(c1)OCCO2,–,inactive

# Biological target: human Acid Phosphatase 1 (ACP1), ACP1 (gene 52) (UniProt P24666)
# Sequence (P24666 whole entry, looked up): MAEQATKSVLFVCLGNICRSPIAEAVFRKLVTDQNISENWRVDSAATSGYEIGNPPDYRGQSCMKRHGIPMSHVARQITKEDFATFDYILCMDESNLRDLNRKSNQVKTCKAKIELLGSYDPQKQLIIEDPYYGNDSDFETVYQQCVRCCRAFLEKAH
# Experiment: NVS_ENZ_hACP1: NovaScreen (NVS) Enzymatic Assay for human Acid Phosphatase 1 (ACP1) (AID 2283136)
# How it was run: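 Recombinant enzyme expressed in Sf9 cells, tested cell-free; activity read by fluorescence with electrophoretic mobility shift separation of substrate and product, 1.5 h after dosing. Primary screen in duplicate at 25 uM, actives then run in concentration series; loss of signal versus DMSO.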
row,SMILES,outcome
1,CCCCCCCCCCCCc1cccc(S(=O)(=O)O)c1,inactive
2,Clc1cccc(Cl)c1Cl,inactive
3,N#Cc1cccnc1,inactive

# Biological target: human Caspase 5 (CASP5), CASP5 (gene 838) (UniProt P51878)
# Sequence (P51878 whole entry, looked up): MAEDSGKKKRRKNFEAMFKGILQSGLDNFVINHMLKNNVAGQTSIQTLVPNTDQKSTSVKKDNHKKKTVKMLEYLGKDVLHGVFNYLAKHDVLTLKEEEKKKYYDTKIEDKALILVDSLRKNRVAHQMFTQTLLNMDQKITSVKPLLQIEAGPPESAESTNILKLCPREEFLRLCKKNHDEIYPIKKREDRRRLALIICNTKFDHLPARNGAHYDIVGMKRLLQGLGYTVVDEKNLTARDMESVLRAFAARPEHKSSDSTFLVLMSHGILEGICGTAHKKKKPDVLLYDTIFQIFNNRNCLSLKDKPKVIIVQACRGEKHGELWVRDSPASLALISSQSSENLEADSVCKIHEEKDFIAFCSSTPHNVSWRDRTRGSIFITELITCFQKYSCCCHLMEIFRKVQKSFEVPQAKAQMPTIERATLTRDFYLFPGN
# Experiment: NVS_ENZ_hCASP5: NovaScreen (NVS) Enzymatic Assay for human Caspase 5 (CASP5) (AID 2283137)
# How it was run: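 Recombinant E. coli-expressed human caspase 5 in a cell-free enzyme assay; fluorescence intensity read 2 hours after chemical dosing. Single-concentration duplicate screen at 25 uM, then concentration-response up to 50 uM for hits; DMSO negative control.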
row,SMILES,AC50
1,Nc1c(Oc2ccccc2)cc(O)c2c1C(=O)c1ccccc1C2=O,0.133 µM (active)
2,CC(C)O.CC(C)O.OCCN(CCO)CCO.OCCN(CCO)CCO.[Ti],1.81 µM (active)
3,O=c1oc2ccccc2c(O)c1C(CC(O)c1ccc(-c2ccc(Br)cc2)cc1)c1ccccc1 (stereo not drawn),9.45 µM (active)
4,Nc1ccc(N)cc1,5.42 µM (active)

# Biological target: human AKT serine/threonine Kinase 1 (AKT1), AKT1 (gene 207) (UniProt P31749)
# Sequence (P31749 whole entry, looked up): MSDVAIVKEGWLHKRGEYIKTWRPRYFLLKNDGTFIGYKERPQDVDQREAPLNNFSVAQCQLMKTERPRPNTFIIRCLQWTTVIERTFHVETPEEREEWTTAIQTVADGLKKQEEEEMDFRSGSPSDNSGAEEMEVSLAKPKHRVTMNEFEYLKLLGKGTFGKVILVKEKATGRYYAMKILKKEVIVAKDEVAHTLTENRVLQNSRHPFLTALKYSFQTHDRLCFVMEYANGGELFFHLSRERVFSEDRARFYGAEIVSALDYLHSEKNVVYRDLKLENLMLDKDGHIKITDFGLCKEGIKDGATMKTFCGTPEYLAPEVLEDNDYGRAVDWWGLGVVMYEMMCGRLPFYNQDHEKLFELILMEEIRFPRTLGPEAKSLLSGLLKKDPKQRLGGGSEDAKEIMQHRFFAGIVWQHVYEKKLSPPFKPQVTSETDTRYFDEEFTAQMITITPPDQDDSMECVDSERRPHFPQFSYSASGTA
# Experiment: NVS_ENZ_hAKT1: NovaScreen (NVS) Enzymatic Assay for human AKT serine/threonine Kinase 1 (AKT1) (AID 2283138)
# How it was run: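 Cell-free recombinant enzyme with substrate; activity read by fluorescence intensity after electrophoretic mobility shift separating substrate from product, 1 h after dosing. Single-concentration duplicates at 25 uM, then singleton concentration-response up to 50 uM; loss of signal versus DMSO.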
SMILES,AC50,outcome
CCCCCCCCCCCCc1cccc(S(=O)(=O)O)c1,35 µM (active),–
CC(C)O.CC(C)O.OCCN(CCO)CCO.OCCN(CCO)CCO.[Ti],0.00319 µM (active),–
Oc1cc(Cl)c(Cl)cc1Cl,–,inactive
COc1ccccc1N,–,inactive

# Biological target: human Beta-secretase (BACE), BACE1 (gene 23621) (UniProt P56817)
# Sequence (P56817 whole entry, looked up): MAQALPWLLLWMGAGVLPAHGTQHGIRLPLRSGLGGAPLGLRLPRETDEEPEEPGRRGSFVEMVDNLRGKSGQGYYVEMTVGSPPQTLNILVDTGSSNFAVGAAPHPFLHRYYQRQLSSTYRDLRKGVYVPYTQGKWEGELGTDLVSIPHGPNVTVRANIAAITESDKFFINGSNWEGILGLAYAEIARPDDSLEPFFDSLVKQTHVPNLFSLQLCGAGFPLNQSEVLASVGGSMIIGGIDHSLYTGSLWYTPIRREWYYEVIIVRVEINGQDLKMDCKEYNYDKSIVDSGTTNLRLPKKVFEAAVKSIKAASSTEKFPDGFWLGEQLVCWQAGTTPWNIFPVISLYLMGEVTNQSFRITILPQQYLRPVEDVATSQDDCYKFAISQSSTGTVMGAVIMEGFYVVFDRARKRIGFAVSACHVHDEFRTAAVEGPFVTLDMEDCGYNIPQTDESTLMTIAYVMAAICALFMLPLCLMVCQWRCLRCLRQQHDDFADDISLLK
# Experiment: NVS_ENZ_hBACE: NovaScreen (NVS) Enzymatic Assay for human Beta-secretase (BACE) (AID 2283140);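 further: hits are inhibitors that reduce fluorescent substrate signal versus DMSO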
# How it was run: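 Cell-free fluorescence-intensity assay of recombinant BACE1 expressed in SF9 cells, read 1 hour after dosing. Loss of signal indicates reduced protease activity, fitted relative to DMSO negative control. Primary screen at 25 uM in duplicate; actives followed in concentration series.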
SMILES,AC50,outcome
CCCCCCCCCCCCc1cccc(S(=O)(=O)O)c1,0.428 µM (active),–
Nc1c(Oc2ccccc2)cc(O)c2c1C(=O)c1ccccc1C2=O,5.73 µM (active),–
CC(C)O.CC(C)O.OCCN(CCO)CCO.OCCN(CCO)CCO.[Ti],7.67 µM (active),–
CN(C)C(=S)S,–,inactive
O=C(Cc1ccccc1)OCCc1ccccc1,25 µM (active),–
BrCCCCBr,–,inactive
Nc1ccc(N)cc1,15.1 µM (active),–
O=C(N[C@H]1CN2CCC1CC2)c1ccc2c(c1)OCCO2,–,inactive

# Biological target: human Aurora Kinase A - serine/threonine-protein Kinase 6 (AurA), AURKA (gene 6790) (UniProt O14965)
# Sequence (O14965 whole entry, looked up): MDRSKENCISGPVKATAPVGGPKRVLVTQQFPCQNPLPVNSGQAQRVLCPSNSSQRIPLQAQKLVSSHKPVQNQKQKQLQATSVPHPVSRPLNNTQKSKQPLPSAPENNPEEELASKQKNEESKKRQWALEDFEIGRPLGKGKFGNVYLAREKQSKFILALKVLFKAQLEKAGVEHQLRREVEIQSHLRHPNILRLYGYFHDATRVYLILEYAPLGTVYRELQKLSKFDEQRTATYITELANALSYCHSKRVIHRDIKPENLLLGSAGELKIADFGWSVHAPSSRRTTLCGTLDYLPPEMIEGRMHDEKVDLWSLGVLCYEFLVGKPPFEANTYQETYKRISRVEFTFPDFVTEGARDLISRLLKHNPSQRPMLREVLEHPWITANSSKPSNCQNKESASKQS
# Experiment: NVS_ENZ_hAurA: NovaScreen (NVS) Enzymatic Assay for human Aurora Kinase A - serine/threonine-protein Kinase 6 (AurA) (AID 2283142)
# How it was run: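 Cell-free enzymatic assay with human Aurora A, 1 hour after dosing. Fluorescent substrate turnover detected after electrophoretic mobility shift separation of substrate and product. Screened at 25 uM, actives retested in concentration-response up to 50 uM.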
SMILES,AC50,outcome
CCCCCCCCCCCCc1cccc(S(=O)(=O)O)c1,16.1 µM (active),–
CCCCCCCCCCCCOS(=O)(=O)O,28.5 µM (active),–
CC(C)O.CC(C)O.OCCN(CCO)CCO.OCCN(CCO)CCO.[Ti],4.96 µM (active),–
Clc1cccc(Cl)c1Cl,–,inactive
N#Cc1cccnc1,–,inactive
O=C(N[C@H]1CN2CCC1CC2)c1ccc2c(c1)OCCO2,–,inactive
